Source: PubChem BioAssay (NCATS)
Records with an inconclusive call do not appear. Calls of active or inactive are those of the source. Unless noted, calls come from the whole dose curve; as a rule, active = well fitted curve in the direction sought with a large enough effect; inconclusive = small, poorly fitted or top-dose-only effect, or another doubt; inactive = no such curve, though single readings can be large; an effect the other way counts as inactive or inconclusive.

Legend:
[1] = Cell Viability - BJ (AID 421; calls by dose curve;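 note: potency is the fitted concentration of half-maximal effect; cells exposed to compound for 40 hours at 37 °C before readout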); details: BJ fibroblast viability, qHTS
Summary of the method: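 Luminescent ATP signal (CellTiter-Glo, 20 min at room temperature) served as the read-out of viable BJ cells after 40 hours of compound treatment. Responses were scaled between DMSO and 100 uM tamoxifen, and AC50 values were obtained by Hill modeling.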

[2] = Cell Viability - Jurkat (AID 426;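 active = dose-dependent loss of cell ATP signal giving a full or clear fitted curve, ranked by lower potency value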; note: potency is the fitted concentration of half-maximal effect); details: qHTS
Summary of the method: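 Seed 5000 Jurkat E6-1 cells/well; add compound; incubate 40 hr at 37 °C; add CellTiter-Glo; wait 20 min at room temperature; read luminescence. Fit concentration-response with Hill equation for AC50.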

[3] = Cell Viability - Hek293 (AID 427;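 active = compounds whose dose-response curve shows a full or clear partial loss of cell viability, called from curve shape rather than a numeric limit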;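 note: potency is the fitted concentration of half-maximal effect; cells exposed to compound for 40 hours at 37 °C before reading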); details: qHTS
Summary of the method: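 Luminescent ATP read-out (CellTiter-Glo, 20 min RT) after 40 hr compound exposure at 37 °C in complete medium. Signal normalized to DMSO (basal) and 100 uM tamoxifen (100% inhibition); concentration-response fitted with the standard Hill equation to give AC50.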

[4] = Cell Viability - HepG2 (AID 433; calls by dose curve;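 note: potency is the fitted concentration of half-maximal effect; potency for ATP loss meaning cytotoxicity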); details: qHTS
Summary of the method: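 HepG2 hepatocellular carcinoma cells (1500/well) were treated with compounds for 40 h at 37 °C in complete medium; intracellular ATP was read by CellTiter-Glo luminescence. Data were normalized to DMSO and 100 uM tamoxifen, and AC50 came from Hill fits.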

[5] = Cell Viability - MRC5 (AID 434; calls by dose curve;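 note: potency is the fitted concentration of half-maximal effect; potency reflects cytotoxicity seen as loss of intracellular ATP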); details: MRC5 lung fibroblast viability, qHTS
Summary of the method: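 MRC5 normal human lung fibroblasts, 1500 cells/well, exposed to compound for 40 hr at 37 C. Cellular ATP was read by CellTiter-Glo luminescence; data normalized to DMSO and 100 uM tamoxifen, with AC50 from Hill fits.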

[6] = Cell Viability - SK-N-SH (AID 435; calls by dose curve;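 note: potency is the fitted concentration of half-maximal effect; compound exposure lasted 40 h at 37 °C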); details: SK-N-SH neuroblastoma cell viability qHTS
Summary of the method: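 SK-N-SH human neuroblastoma cells (1500/well) were exposed to compounds in complete medium for 40 h at 37 °C, and intracellular ATP was then measured by CellTiter-Glo luminescence. AC50 was taken from Hill fits, normalized to DMSO and 100 uM tamoxifen.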

[7] = molecular target: Mitogen-activated protein kinase 10 (Mus musculus) (UniProt Q61831); assay: JNK3 AlphaScreen Assay (AID 530; active = well fitted curve in either direction with a large enough effect, not every such curve was filed as active;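 note: kinase came from lysate of stimulated human HepG2 cells; signal reports phosphorylation of biotinylated GST-cJun 1-79 at Ser73 with 10 µM ATP; % is set by controls: 0 for no effect and ±100 for the full control effect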); details: JNK3 lysate, c-Jun phosphorylation; series mostly up to 57.1 µM
Summary of the method: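 qHTS format: compounds tested as titrations against IL-1beta/TNF-alpha-activated HepG2 lysate JNK3 with biotin-GST-cJun substrate and 10 uM ATP at room temperature. Loss of anti-phospho-cJun AlphaScreen signal indicates inhibition.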

[8] = Cell Viability - N2a (AID 540); details: N2a mouse neuroblastoma cell viability; activity change, negative = cytotoxicity: at 92.2 µM (top of the series);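 note: plate controls were DMSO alone for no effect and tamoxifen control for full effect; nearly all actives have a fitted effect of over 45% in size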
Summary of the method: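 First, 1500 N2a cells per well incubate 5 hr at 37 °C; next, compounds are added and incubated 40 hr at 37 °C; finally CellTiter-Glo is added and luminescence read after 20 min, with AC50 derived by Hill modeling.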

[9] = Cell Viability - NIH 3T3 (AID 541); details: NIH 3T3 cell viability, qHTS; activity change, negative = cytotoxicity: at 92.2 µM (top of the series);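 note: plate controls were DMSO alone for no effect and tamoxifen positive control for full effect; nearly all actives have a fitted effect of over 25% in size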
Summary of the method: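 AC50 values reflect concentration-dependent loss of intracellular ATP in NIH 3T3 cells after 40 hr treatment in complete culture medium, quantified by luciferase-based luminescence.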

[10] = Cell Viability - HUV-EC-C (AID 542); details: HUV-EC-C endothelial cell viability, qHTS; series mostly up to 92.2 µM; note: % is set by controls: 0 for no effect and ±100 for the full control effect; nearly all actives have a fitted effect of over 35% in size
Summary of the method: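 Decrease in cellular ATP, quantified by luciferase luminescence, reflects toxicity in normal human vascular endothelial HUV-EC-C cells given compound for 40 hr in complete culture medium. Values are AC50s from concentration-response curves.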

[11] = Cell Viability - H-4-II-E (AID 543); details: H-4-II-E rat hepatoma viability; series mostly up to 92.2 µM; note: % is set by controls: 0 for no effect and ±100 for the full control effect; nearly all actives have a fitted effect of over 35% in size
Summary of the method: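 Here, cytotoxicity is measured in the rat hepatoma line H-4-II-E as loss of intracellular ATP after 40 hr compound treatment, detected by luciferase luminescence.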

[12] = Cell Viability - Mesenchymal (AID 546); details: mesenchymal cells viability, qHTS; series mostly up to 91.7 µM;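 note: cells exposed to compound for 40 hours before reading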
Summary of the method: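 Human kidney mesenchymal cells from normal renal glomeruli, 1000 cells/well, rested 5 hr at 37 °C, then treated 40 hr at 37 °C in complete medium. Cellular ATP read by CellTiter-Glo luminescence; AC50 from Hill-equation fits.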

[13] = Cellular Toxicity (caspase-3) HepG2 (AID 654); details: HepG2 caspase-3 activation, luminescence; series mostly up to 92.2 µM;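 note: cells exposed to compound for 16 hours before reading; 0% = DMSO alone and 100% = caspase signal from 100 µM tamoxifen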
Summary of the method: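 qHTS, HepG2, 1500 cells/well, complete medium; cpd 16 h 37 °C; Caspase-Glo 3/7, 20 min RT; lum. Norm: DMSO vs 100 uM tamoxifen; AC50 Hill fit.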

[14] = Cellular Toxicity (caspase-3) Jurkat (AID 655); details: Jurkat caspase-3 activation, luminescence; caspase-3 activation: at 92.2 µM (top of the series), DMSO = 0%, tamoxifen = 100%;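 note: cells exposed to compound for 16 h at 37 °C before reading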
Summary of the method: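 Jurkat cells (5000/well) in complete medium were treated with compounds for 16 hr at 37 °C, then Caspase-Glo 3/7 luminescence was read after 20 min at room temperature. Data normalized to DMSO (basal) and 100 uM tamoxifen (100%); AC50 from Hill fit.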

[15] = Cellular Toxicity (caspase-3) HUV-EC-C (AID 656); details: HUV-EC-C cells, caspase-3 activation (apoptosis), vehicle = 0, 100 µM tamoxifen = 100%; series mostly up to 92.2 µM
Summary of the method: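 HUV-EC-C endothelial cells, 1000/well, were pre-incubated 5 hr at 37°C, then exposed to compounds for 16 hr at 37°C. Caspase-Glo 3/7 luminescence was read after 20 min at room temperature. AC50 came from Hill fits, normalized to DMSO and 100 uM tamoxifen.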

[16] = Cellular Toxicity (caspase-3) SHSY5Y (AID 657); details: SH-SY5Y caspase-3 activation, DMSO zero, 10 µM staurosporine = 100%; series mostly up to 91.7 µM
Summary of the method: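 SH-SY5Y human neuroblastoma cells (1500/well) were treated with compounds for 16 h at 37 °C, then Caspase-Glo 3/7 luminescence was read after 1 h at room temperature. Data normalized to DMSO and 10 uM staurosporine; AC50 from Hill fits.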

[17] = Cellular Toxicity (caspase-3) BJ (AID 658); details: BJ fibroblasts, luminescence, normalized: DMSO 0%, staurosporine 100%; series mostly up to 91.7 µM
Summary of the method: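 BJ human foreskin fibroblasts, 1000 cells/well, treated 16 hours at 37 °C in complete medium; caspase 3/7 activity by Caspase-Glo luminescence after 1 hr at room temperature. Normalized to DMSO and 10 uM staurosporine; AC50 from Hill fits.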

[18] = Cellular Toxicity (caspase-3) MRC-5 (AID 659); details: MRC-5 cells, luminescence, normalized: DMSO 0%, 10 µM staurosporine 100%; series mostly up to 91.7 µM
Summary of the method: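 MRC-5 human normal lung fibroblasts, 1500 cells/well, treated 16 h at 37 °C in complete medium. Caspase 3/7 measured by Caspase-Glo luminescence after 1 h at room temperature. Normalized to DMSO and 10 uM staurosporine; AC50 from Hill fit.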

[19] = Cell Viability - SH-SY5Y (AID 544); details: SH-SY5Y neuroblastoma cell viability; viability change, negative = cytotoxic: at 92.2 µM (top of the series); note: nearly all actives have a fitted effect of over 55% in size
Summary of the method: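 Cytotoxicity is scored as a concentration-dependent fall in intracellular ATP in human SH-SY5Y cells treated 40 hr in complete culture medium. Potency is expressed as AC50 from a Hill equation fit.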

[20] = Cell Viability - Renal Proximal Tubule (AID 545); details: renal proximal tubule cells viability, primary cells of rat origin; series mostly up to 91.7 µM; note: nearly all actives have a fitted effect of over 40% in size
Summary of the method: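 Primary rat renal proximal tubule cells (1000/well) were treated with compounds for 40 hr at 37 °C in complete medium. Intracellular ATP was measured by CellTiter-Glo luminescence, and AC50 values came from Hill-equation fits of concentration-response data.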

Cc1ccc(N(C)C)cc1
inactive: Potency [1] > 92 µM | Potency [2] > 92 µM | Potency [3] > 92 µM | Potency [4] > 92 µM | Potency [5] > 92 µM | Potency [6] > 92 µM | outcome [7] | activity change, negative = cytotoxicity [8] -13.1% | Potency [9] | Potency [10] | Potency [11] | Potency [12] | Potency [13] | caspase-3 activation [14] 2.02% | outcome [15] | outcome [16] | outcome [17] | outcome [18]

COc1cccc2sc(N)nc12
inactive: Potency [1] > 92 µM | Potency [2] > 92 µM | Potency [3] > 92 µM | Potency [4] > 92 µM | Potency [5] > 92 µM | Potency [6] > 92 µM | outcome [7] | activity change, negative = cytotoxicity [8] -10.1% | Potency [9] | Potency [11] | Potency [19] | Potency [20] | Potency [12] | Potency [13] | caspase-3 activation [14] -0.447% | outcome [15] | outcome [16] | outcome [18]

CNc1ccc([N+](=O)[O-])cc1
inactive: Potency [1] > 92 µM | Potency [2] > 92 µM | Potency [3] > 92 µM | Potency [4] > 92 µM | Potency [5] > 92 µM | Potency [6] > 92 µM | outcome [7] | activity change, negative = cytotoxicity [8] -12.7% | Potency [11] | Potency [19] | Potency [20] | Potency [12] | Potency [13] | caspase-3 activation [14] -0.0856% | outcome [15] | outcome [16] | outcome [17] | outcome [18]

O=Cc1c(Cl)cccc1Cl
inactive: Potency [1] > 92 µM | Potency [2] > 92 µM | Potency [3] > 92 µM | Potency [4] > 92 µM | Potency [5] > 92 µM | Potency [6] > 92 µM | outcome [7] | activity change, negative = cytotoxicity [8] -16.5% | Potency [10] | Potency [19] | Potency [20] | Potency [12] | Potency [13] | caspase-3 activation [14] 3.49% | outcome [15] | outcome [16] | outcome [17] | outcome [18]

Cc1c(N)cccc1N
inactive: Potency [1] > 92 µM | Potency [2] > 92 µM | Potency [3] > 92 µM | Potency [4] > 92 µM | Potency [5] > 92 µM | Potency [6] > 92 µM | outcome [7] | activity change, negative = cytotoxicity [8] -3.84% | Potency [9] | Potency [19] | Potency [20] | Potency [12] | Potency [13] | outcome [15] | outcome [16] | outcome [17] | outcome [18]

O=Cc1ccccc1Cl
inactive: Potency [1] > 92 µM | Potency [2] > 92 µM | Potency [3] > 92 µM | Potency [4] > 92 µM | Potency [5] > 92 µM | Potency [6] > 92 µM | outcome [7] | activity change, negative = cytotoxicity [8] -4.91% | Potency [9] | Potency [11] | Potency [19] | Potency [20] | Potency [12] | Potency [13] | caspase-3 activation [14] 7.22% | outcome [15] | outcome [16] | outcome [17] | outcome [18]

C=CCOC(=O)COCCC(C)C
inactive: Potency [1] > 92 µM | Potency [2] > 92 µM | Potency [3] > 92 µM | Potency [4] > 92 µM | Potency [5] > 92 µM | Potency [6] > 92 µM | outcome [7] | activity change, negative = cytotoxicity [8] -4.01% | Potency [11] | Potency [20] | Potency [12] | Potency [13] | caspase-3 activation [14] -0.573% | outcome [15] | outcome [16] | outcome [17] | outcome [18]

Cc1ccccc1C(=O)O
inactive: Potency [1] > 92 µM | Potency [2] > 92 µM | Potency [3] > 92 µM | Potency [4] > 92 µM | Potency [5] > 92 µM | Potency [6] > 92 µM | outcome [7] | activity change, negative = cytotoxicity [8] -16.3% | Potency [9] | Potency [10] | Potency [19] | Potency [12] | Potency [13] | caspase-3 activation [14] -1.34% | outcome [15] | outcome [16] | outcome [17] | outcome [18]

Cc1cccc(C)c1
inactive: Potency [1] > 92 µM | Potency [2] > 92 µM | Potency [3] > 92 µM | Potency [4] > 92 µM | Potency [5] > 92 µM | Potency [6] > 92 µM | outcome [7] | activity change, negative = cytotoxicity [8] 2.48% | Potency [9] | Potency [10] | Potency [19] | Potency [12] | Potency [13] | caspase-3 activation [14] -2.27% | outcome [15] | outcome [16] | outcome [17] | outcome [18]

C=CC(=O)OCCCC
inactive: Potency [1] > 92 µM | Potency [2] > 92 µM | Potency [3] > 92 µM | Potency [4] > 92 µM | Potency [5] > 92 µM | Potency [6] > 92 µM | outcome [7] | activity change, negative = cytotoxicity [8] 10.3% | Potency [9] | Potency [11] | Potency [19] | Potency [20] | Potency [12] | Potency [13] | caspase-3 activation [14] 0.501% | outcome [15] | outcome [16] | outcome [17] | outcome [18]

C=C(C)OC(C)=O
inactive: Potency [1] > 92 µM | Potency [2] > 92 µM | Potency [3] > 92 µM | Potency [4] > 92 µM | Potency [5] > 92 µM | Potency [6] > 92 µM | outcome [7] | activity change, negative = cytotoxicity [8] -6.88% | Potency [10] | Potency [20] | Potency [12] | Potency [13] | caspase-3 activation [14] -0.77% | outcome [15] | outcome [16] | outcome [17] | outcome [18]

CC1CCC2CC1C2(C)C (stereo not given)
inactive: Potency [1] > 92 µM | Potency [2] > 92 µM | Potency [3] > 92 µM | Potency [4] > 92 µM | Potency [5] > 92 µM | Potency [6] > 92 µM | outcome [7] | activity change, negative = cytotoxicity [8] -4.47% | Potency [9] | Potency [11] | Potency [20] | Potency [12] | Potency [13] | caspase-3 activation [14] -1.25% | outcome [15] | outcome [16] | outcome [17] | outcome [18]
